In the supplement of paper PMC7411054:

Key:
Conditions in all cases: treatment time: 24 h
[1] = tested on: A549-ACTB-RAB5A; assay: lowest phenotypically active concentration; higher = less potent
In short: (§1)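 After 24 h at 0.3, 1, 3 or 9 µM, with four wells per treatment, fifteen gene-edited A549, HepG2 and WPMY1 reporter lines carrying BFP, GFP and RFP/FusionRed were imaged live. Each well's live-cell features were expressed relative to solvent control wells. Deviation required ≥3 of 4 wells past the 95th percentile of control Euclidean distances, and reproducibility a median replicate Pearson correlation over the 95th percentile of non-replicates. Phenotypic activity rested on both.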

[2] = tested on: A549-CANX-COX4; assay: as above
In short: as §1

[3] = tested on: A549-GM130-SQSTM1; assay: as above
In short: as §1

[4] = tested on: A549-TUBA1B-RELA; assay: as above
In short: as §1

[5] = tested on: HepG2-ACTB-RAB5A; assay: as above
In short: as §1

[6] = tested on: A549-ACTB-RAB5A; assay: phenotypically active (imaging signature differs from DMSO and reproducible) at any of 0.3-9 uM (binary (1 = active, 0 = inactive)); higher = active
In short: as §1

[7] = tested on: A549-CANX-COX4; assay: as above
In short: as §1

[8] = tested on: A549-GM130-SQSTM1; assay: as above
In short: as §1

[9] = tested on: A549-TP53BP1-CLTA; assay: as above
In short: as §1

[10] = tested on: A549-TUBA1B-RELA; assay: as above
In short: as §1

[11] = tested on: HepG2-ACTB-RAB5A; assay: as above
In short: as §1

[12] = tested on: HepG2-CANX-COX4; assay: as above
In short: as §1

[13] = tested on: HepG2-GM130-SQSTM1; assay: as above
In short: as §1

[14] = tested on: HepG2-TP53BP1-CLTA; assay: as above
In short: as §1

[15] = tested on: HepG2-TUBA1B-RELA; assay: as above
In short: as §1

[16] = tested on: WPMY1-ACTB-RAB5A; assay: as above
In short: as §1

[17] = tested on: WPMY1-CANX-COX4; assay: as above
In short: as §1

[18] = tested on: WPMY1-GM130-SQSTM1; assay: as above
In short: as §1

[19] = tested on: WPMY1-TP53BP1-CLTA; assay: as above
In short: as §1

[20] = tested on: WPMY1-TUBA1B-RELA; assay: as above
In short: as §1

Cn1cc(-c2[nH]c3cc(NC(=O)[C@H](N)C4CCCCC4)cc4c3c2C=NNC4=O)cn1
9 µM: lowest phenotypically active concentration [1] | lowest phenotypically active concentration [2] | lowest phenotypically active concentration [3] | lowest phenotypically active concentration [4]
active: phenotypically active [6] 1 | phenotypically active [7] 1 | phenotypically active [8] 1 | phenotypically active [9] 1 | phenotypically active [10] 1 | phenotypically active [11] 1 | phenotypically active [12] 1 | phenotypically active [13] 1 | phenotypically active [14] 1 | phenotypically active [15] 1 | phenotypically active [16] 1 | phenotypically active [17] 1 | phenotypically active [18] 1 | phenotypically active [19] 1 | phenotypically active [20] 1
1 µM: lowest phenotypically active concentration [5]

COc1cc2c(Nc3ccc(Br)cc3F)ncnc2cc1OCC1CCN(C)CC1 [vandetanib]
active: phenotypically active [6] 1 | phenotypically active [7] 1 | phenotypically active [8] 1 | phenotypically active [9] 1 | phenotypically active [10] 1 | phenotypically active [11] 1 | phenotypically active [12] 1 | phenotypically active [13] 1 | phenotypically active [14] 1 | phenotypically active [15] 1 | phenotypically active [16] 1 | phenotypically active [17] 1 | phenotypically active [18] 1 | phenotypically active [19] 1 | phenotypically active [20] 1
3 µM: lowest phenotypically active concentration [2] | lowest phenotypically active concentration [5]
1 µM: lowest phenotypically active concentration [1] | lowest phenotypically active concentration [3] | lowest phenotypically active concentration [4]

Cc1ccc(/C(=C/CN2CCCC2)c2cccc(/C=C/C(=O)O)n2)cc1 [acrivastine]
1 µM: lowest phenotypically active concentration [1] | lowest phenotypically active concentration [4]
active: phenotypically active [6] 1 | phenotypically active [7] 1 | phenotypically active [8] 1 | phenotypically active [9] 1 | phenotypically active [10] 1 | phenotypically active [11] 1 | phenotypically active [12] 1 | phenotypically active [13] 1 | phenotypically active [14] 1 | phenotypically active [15] 1 | phenotypically active [16] 1 | phenotypically active [17] 1 | phenotypically active [18] 1 | phenotypically active [19] 1 | phenotypically active [20] 1
9 µM: lowest phenotypically active concentration [2]
3 µM: lowest phenotypically active concentration [3] | lowest phenotypically active concentration [5]

CC(=O)O[C@@]12CO[C@@H]1C[C@H](O)[C@@]1(C)C(=O)[C@H](O)C3=C(C)[C@@H](OC(=O)[C@H](O)[C@@H](NC(=O)OC(C)(C)C)c4ccccc4)C[C@](O)([C@@H](OC(=O)c4ccccc4)[C@H]21)C3(C)C [Docetaxel]
≤ 0.3 µM: lowest phenotypically active concentration [1] | lowest phenotypically active concentration [2] | lowest phenotypically active concentration [3] | lowest phenotypically active concentration [4] | lowest phenotypically active concentration [5]
active: phenotypically active [6] 1 | phenotypically active [7] 1 | phenotypically active [8] 1 | phenotypically active [9] 1 | phenotypically active [10] 1 | phenotypically active [11] 1 | phenotypically active [12] 1 | phenotypically active [13] 1 | phenotypically active [14] 1 | phenotypically active [15] 1 | phenotypically active [16] 1 | phenotypically active [17] 1 | phenotypically active [18] 1 | phenotypically active [19] 1 | phenotypically active [20] 1

CC(C)n1nc(-c2cc3cc(O)ccc3[nH]2)c2c(N)ncnc21
active: phenotypically active [6] 1 | phenotypically active [7] 1 | phenotypically active [8] 1 | phenotypically active [9] 1 | phenotypically active [10] 1 | phenotypically active [11] 1 | phenotypically active [12] 1 | phenotypically active [13] 1 | phenotypically active [14] 1 | phenotypically active [15] 1 | phenotypically active [16] 1 | phenotypically active [17] 1 | phenotypically active [18] 1 | phenotypically active [19] 1 | phenotypically active [20] 1
1 µM: lowest phenotypically active concentration [1] | lowest phenotypically active concentration [2] | lowest phenotypically active concentration [3] | lowest phenotypically active concentration [4] | lowest phenotypically active concentration [5]

COc1cc(OC2CCN(C)CC2)ccc1Nc1ncc2c(n1)n(C1CCCC1)c(=O)n2C
active: phenotypically active [6] 1 | phenotypically active [7] 1 | phenotypically active [8] 1 | phenotypically active [9] 1 | phenotypically active [10] 1 | phenotypically active [11] 1 | phenotypically active [12] 1 | phenotypically active [13] 1 | phenotypically active [14] 1 | phenotypically active [15] 1 | phenotypically active [16] 1 | phenotypically active [17] 1 | phenotypically active [18] 1 | phenotypically active [19] 1 | phenotypically active [20] 1
3 µM: lowest phenotypically active concentration [1] | lowest phenotypically active concentration [2] | lowest phenotypically active concentration [3] | lowest phenotypically active concentration [4] | lowest phenotypically active concentration [5]

O=C(OC12CC3CC(CC(C3)C1)C2)c1ccc(NCc2cc(O)ccc2O)cc1 [Adaphostin]
active: phenotypically active [6] 1 | phenotypically active [7] 1 | phenotypically active [8] 1 | phenotypically active [9] 1 | phenotypically active [10] 1 | phenotypically active [11] 1 | phenotypically active [12] 1 | phenotypically active [13] 1 | phenotypically active [14] 1 | phenotypically active [15] 1 | phenotypically active [16] 1 | phenotypically active [17] 1 | phenotypically active [18] 1 | phenotypically active [19] 1 | phenotypically active [20] 1
9 µM: lowest phenotypically active concentration [2] | lowest phenotypically active concentration [3]
3 µM: lowest phenotypically active concentration [4]
1 µM: lowest phenotypically active concentration [1] | lowest phenotypically active concentration [5]

Cc1cc(Nc2cc(N3CCN(C)CC3)nc(Sc3ccc(NC(=O)C4CC4)cc3)n2)[nH]n1
≤ 0.3 µM: lowest phenotypically active concentration [1] | lowest phenotypically active concentration [2] | lowest phenotypically active concentration [3] | lowest phenotypically active concentration [4] | lowest phenotypically active concentration [5]
active: phenotypically active [6] 1 | phenotypically active [7] 1 | phenotypically active [8] 1 | phenotypically active [9] 1 | phenotypically active [10] 1 | phenotypically active [11] 1 | phenotypically active [12] 1 | phenotypically active [13] 1 | phenotypically active [14] 1 | phenotypically active [15] 1 | phenotypically active [16] 1 | phenotypically active [17] 1 | phenotypically active [18] 1 | phenotypically active [19] 1 | phenotypically active [20] 1

COc1cc(/C=C/c2ccc(OC)cc2OC)cc(OC)c1
1 µM: lowest phenotypically active concentration [2]
active: phenotypically active [6] 1 | phenotypically active [7] 1 | phenotypically active [8] 1 | phenotypically active [9] 1 | phenotypically active [10] 1 | phenotypically active [11] 1 | phenotypically active [12] 1 | phenotypically active [13] 1 | phenotypically active [14] 1 | phenotypically active [15] 1 | phenotypically active [16] 1 | phenotypically active [17] 1 | phenotypically active [18] 1 | phenotypically active [19] 1 | phenotypically active [20] 1
3 µM: lowest phenotypically active concentration [1] | lowest phenotypically active concentration [3] | lowest phenotypically active concentration [4] | lowest phenotypically active concentration [5]

Cc1ccc(NC(=O)CCCCCC(=O)Nc2ccccc2N)cc1
1 µM: lowest phenotypically active concentration [1] | lowest phenotypically active concentration [3] | lowest phenotypically active concentration [5]
active: phenotypically active [6] 1 | phenotypically active [7] 1 | phenotypically active [8] 1 | phenotypically active [9] 1 | phenotypically active [10] 1 | phenotypically active [11] 1 | phenotypically active [12] 1 | phenotypically active [13] 1 | phenotypically active [14] 1 | phenotypically active [15] 1 | phenotypically active [16] 1 | phenotypically active [17] 1 | phenotypically active [18] 1 | phenotypically active [19] 1 | phenotypically active [20] 1
3 µM: lowest phenotypically active concentration [2] | lowest phenotypically active concentration [4]

Cc1c(CN2CCN(C(=O)[C@H](C)O)CC2)sc2c(N3CCOCC3)nc(-c3cnc(N)nc3)nc12
active: phenotypically active [6] 1 | phenotypically active [7] 1 | phenotypically active [8] 1 | phenotypically active [9] 1 | phenotypically active [10] 1 | phenotypically active [11] 1 | phenotypically active [12] 1 | phenotypically active [13] 1 | phenotypically active [14] 1 | phenotypically active [15] 1 | phenotypically active [16] 1 | phenotypically active [17] 1 | phenotypically active [18] 1 | phenotypically active [19] 1 | phenotypically active [20] 1
≤ 0.3 µM: lowest phenotypically active concentration [1] | lowest phenotypically active concentration [2] | lowest phenotypically active concentration [3] | lowest phenotypically active concentration [4] | lowest phenotypically active concentration [5]
